The source of these data is PubChem BioAssay (NCI).

What all share (experiment): NCI-60 one-dose screen, 48 h (100 = growth as untreated, 0 = no growth, -100 = all killed)
Common to all, as to conditions: 10 µM unless noted

Test [1] concerns HCT-15 colon.
The subject of test [2] is HT29 colon.
The test system of test [3] is SNB-75 CNS.
Test [4] deals with SNB-19 CNS.
The subject of test [5] is U251 CNS.
Test [6] relates to PC-3 prostate.
Test [7] deals with UACC-62 melanoma.
Test [8] has as its system LOX IMVI melanoma.
Test [9] concerns SK-MEL-28 melanoma.

The structures appear in SMILES notation. Compounds without any hit were thinned out: in the full panel of roughly 83,000, 20% have a hit.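 Single-dose data. Exposure time 48 hours. Values below 10 considered active.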 Unmarked numbers belong to inactive results. Active and inactive are the calls of the source.

In the case of `COc1cc(-c2nc3ccccc3[nH]2)ccc1OCC(=O)N=Nc1c(O)[nH]c2ccc(Cl)cc12`, the growth in test [1] was 77.4%; in test [2] it was -59% (active); in test [3] it was -88.4% (active); in test [4], -93.1% (active); in test [5] it was -95% (active); in test [6] it was -73% (active). The figures for the growth in test [7], in test [8] and in test [9] were -64.3% (active), -97.1% (active) and -65.4% (active), respectively.
Turning to `O=c1cc(/C(=C2/C=CC=N2)c2ccc[nH]2)c2cc(Cl)ccc2o1`, the growth is 35.1% in [1]; 47.9% in test [2]; 24.6% in test [3]; 25.7% in [4]; 14.4% in test [5]; 38.9% in test [6]. For the same compound, the figures for the growth in [7], in test [8] and in test [9] were 42.9%, 34.3% and 61.8%, respectively.
For the compound `C=C1C(=O)O[C@H]2[C@H]1CC/C(COC(=O)c1cc3cc(OC)ccc3[nH]1)=C\CC[C@@]1(C)O[C@@H]21`, the growth was -43.5% (active) in test [1]; -83.4% (active) in test [2]; -68.5% (active) in test [3]; -64.3% (active) in [4]; -97.7% (active) in test [5]; -71.5% (active) in test [6]. The growth is -90.6% (active) in test [7], -91% (active) in [8] and -80.8% (active) in [9].
Regarding `COc1ccc(/C=C\c2cc(OC)c(OC)c(OC)c2)cc1OCC(=O)Nc1ccc2nc(C)sc2c1`, the growth is 28.3% in [1]; 29.2% in test [2]; 26.9% in [3]; 57.4% in test [4]; 38.3% in [5]; 23.4% in test [6]. The figures for the growth in test [7] and in test [8] were 11.9% and 49.6%, respectively.
With `COc1ccc(-c2cc(=O)c3c(OC)c4ccoc4cc3o2)cc1`, the growth was 92.4% in test [1]; 82.1% in test [2]; 104% in test [3]; 82.4% in test [4]; 92.5% in test [5]; 86.1% in test [6]. The growth was 98.4% in test [7], 95.1% in test [8] and 118% in test [9].
Take `CCN1CCN(c2nc(NCCCNc3ccnc4cc(Cl)ccc34)c3ccccc3n2)CC1`: the growth in test [1] is 25.8%; in test [2], -16% (active); in test [3], 57%; in test [4] it was 16.5%; in test [5], -26.7% (active); in [6] it was 37%. Also, the growth in test [7] is -75.6% (active); in test [8], -69.3% (active); in [9], -66.4% (active).
As for `O=C(C(=O)c1ccc2c(c1)OCO2)c1ccc2c(c1)OCO2`, the growth in test [1] was 110%; in test [2], 103%; in [3] it was 90.3%; in test [4], 104%; in [5] it was 103%; in [6], 100%. The growth in test [7] is 105%; in test [8], 106%; in test [9], 110%.
For `COc1cccc2c1C(=O)c1c(O)c3c(c(O)c1C2=O)C[C@](O)(C(=O)CO)C[C@H]3O[C@@H]1C[C@@H](NC(=O)CCCCCN(C)C2(c3ccc(F)cc3)CC3CCC2C3)[C@H](O)[C@@H](C)O1` (stereo partly specified), the growth is 0.779% (active) in test [1]; -55.5% (active) in test [2]; 41.3% in test [3]; 10.4% in test [4]; -100% (active) in [5]; -82.7% (active) in test [6].
Take `COc1ccc(/C=C\c2cc(OC)c(OC)c(OC)c2)cc1OC(=O)c1cccc(Cn2cc(CCOC(=O)[C@H](N)Cc3cn(C)c4ccccc34)nn2)c1`: the growth in [1] is 12.4%; in [2], 8.6% (active); in test [3], 22.9%; in test [4], 31.2%; in test [5], 19.2%; in test [6], 18.8%. In addition, the growth was 42.7% in [7], 22.3% in test [8] and 63.1% in test [9].
As to `COc1ccc(/C=C/C(=O)c2cc(O)ccc2O)cc1`, the growth was 87.7% in test [1]; 102% in [2]; 84.1% in test [3]; 96.6% in test [4]; 84.8% in [5]; 88.4% in [6]. Moreover, the growth is 102% in test [7], 103% in test [8] and 109% in test [9].
On to `CCC(=O)c1ccc(Cl)s1`, for which the growth is 105% in test [1]; 96.9% in [2]; 91.4% in test [3]; 102% in test [4]; 94.6% in test [5]; 98.4% in test [6]. For the same compound, the growth in test [7] was 106%; in [8], 107%; in [9], 99.6%.
`O=C1Nc2c(ccc(Cl)c2Cl)/C1=C\c1cc(C(F)(F)F)cc(C(F)(F)F)c1`: the growth in test [1] is -80.8% (active); in [2] it was -26.5% (active); in [3], 13.7%; in [4], 21.7%; in test [5] it was -54.2% (active); in test [6], 0.08% (active). In addition, the growth in [7] is -3.92% (active); in test [8] it was -90.1% (active); in [9], -21% (active).
For the compound `O=c1ccccc(-c2ccc(-c3ccco3)cc2)c1O`, the growth in [1] is 29%; in test [2], 24.9%; in test [3], 38.8%; in [4], 19.3%; in [5] it was 8.2% (active); in [6] it was 32%. Also, the growth in test [7] was -42.3% (active); in test [8], 8.59% (active); in test [9], 30.7%.
Consider `C#CC(F)(F)[C@]1(O)CC[C@H]2[C@@H]3CCC4=CC(=O)CCC4=C3[C@@H](c3ccc(C(C)=O)cc3)C[C@@]21C`, for which the growth in test [1] is 89.6%; in test [2], 1.5% (active); in test [3], 73.7%; in test [4], 95.6%; in test [5], 75.5%; in [6], 37%. The growth in test [7] is 80.2%; in test [8], 48.9%; in test [9] it was 107%.
`CCOC(=O)c1c(C)oc2ncnc(N3CCN(C(=S)Nc4ccccc4)CC3)c12`: the growth in [1] is 90.6%; in [2], 102%; in [3], 80.5%; in [4], 96.5%; in [5] it was 89.7%; in test [6], 91.8%. Further, the growth was 87.2% in [7], 90.7% in test [8] and 107% in [9].
Take `Cc1nn(-c2cc(=O)[nH]c3ccccc23)c(N)c1C#N`: the growth was 106% in test [1]; 107% in test [2]; 82.4% in test [3]; 102% in [4]; 99% in test [5]; 96% in test [6]. In addition, the growth is 99.2% in test [7], 98.4% in test [8] and 109% in test [9].
In the case of `O=C(/C=C/c1cc(CN2CCOCC2)c(O)c2ncccc12)c1cc(CN2CCOCC2)c(O)c2ncccc12`, the growth in test [1] was 16.2%; in test [2] it was 16.8%; in test [3], 32.2%; in test [4] it was 20.7%; in test [5] it was 3.35% (active); in test [6], 23.7%. The growth in test [7] is 10.1%; in test [8], 19.3%; in [9], 37%.
`COc1ccc(O)c(N=Nc2nccs2)c1`: the growth is 67.3% in [1]; 79.7% in test [2]; 91% in test [3]; 94.9% in [4]; 54.4% in test [5]; 67.3% in test [6]. Moreover, the growth in test [7] is 89.8%; in test [8] it was 60.9%; in test [9], 115%.
In the case of `CC(=O)OC[C@H]1O[C@H](OC(C)=O)[C@H](NC(=O)/C=C/CCl)[C@@H](OC(C)=O)[C@@H]1OC(C)=O`, the growth in test [1] is 99.1%; in test [2] it was 54.3%; in [3] it was 71.3%; in test [4], 86.8%; in test [5], 45.1%; in test [6], 70.4%.
Take `CC(C)CC1C(=O)N2CCC[C@H]2C2(O)O[C@](NC(=O)C3C=C4c5cccc6[nH]c(Br)c(c56)C[C@H]4N(C)C3)(C(C)C)C(=O)N12` (stereo partly specified): the growth in test [1] was 43.1%; in test [2], 53.2%; in test [3] it was 35.5%; in test [4], 69.9%; in [5], 53.4%; in [6], 20.4%. Moreover, the growth was 56.4% in test [7], 62.5% in test [8] and 91.3% in [9].
For `O=C1c2cc3c(cc2-c2c1c1ccc(F)cc1c(=O)n2CCCNCCO)OCO3`, the growth was -41.8% (active) in test [1]; -74.3% (active) in [2]; -98.5% (active) in test [3]; -21.9% (active) in test [4]; -82.8% (active) in [5]; -41.9% (active) in test [6]. Besides, the growth in test [7] is -60.5% (active); in [8] it was -88.3% (active); in test [9] it was -13.8% (active).
`Nc1n[nH]c2cc(F)c([C@@H]3Nc4ccc5[nH]ncc5c4[C@H]4C5CCC(C5)[C@@H]34)cc12` (stereo partly specified): the growth was 6.23% (active) in test [1]; 3.7% (active) in test [2]; -13.5% (active) in test [3]; 35.4% in test [4]; 2.97% (active) in [5]; 8.48% (active) in [6]. In addition, the growth was 31.5% in [7], 12.3% in test [8] and 65.8% in test [9].
For the compound `O=C1C=C(O)C(=O)C(CC2=C(O)C(=O)C=C(O)C2=O)=C1O`, the growth was 105% in test [1]; 107% in test [2]; 83.5% in [3]; 112% in test [4]; 102% in [5]; 95.2% in [6]. The results for the growth in test [7], in [8] and in test [9] were 103%, 89.9% and 110%, respectively.
On to `Nc1n[nH]c2ccc([C@@H]3Nc4cc5c(cc4[C@H]4C6CCC(C6)[C@@H]34)C(=O)NC5)cc12` (stereo partly specified), for which the growth was 15.2% in [1]; 12% in test [2]; 2.29% (active) in [3]; 28.2% in test [4]; 18.1% in test [5]; 16.8% in [6]. For the same compound, the growth in test [7] is 38.9%; in [8], 18.2%; in [9] it was 59.2%.
Consider `Clc1ccc2c(NCCCCNc3nc(N4CCCCC4)nc4ccccc34)ccnc2c1`, for which the growth in test [1] was -38.2% (active); in [2], -14.2% (active); in test [3], -59.5% (active); in test [4] it was 18.6%; in [5], -32.9% (active); in test [6] it was 25.6%. Further, the growth is -86.9% (active) in test [7], -73.8% (active) in [8] and -71.1% (active) in [9].
On to `c1ccc(Cn2cc(-c3nc4ccccc4s3)c3cccnc32)cc1`, for which the growth in [1] was 109%; in test [2] it was 100%; in test [3], 91%; in test [4], 110%; in test [5] it was 100%; in test [6] it was 97%. The growth in [7] is 97.6%; in test [8], 99.3%; in [9] it was 113%.
As for `FC(F)(F)Oc1ccc2nc3nc4ccc[nH]c4cc3c2c1`, the growth in [1] is 87%; in test [2], 73.9%; in test [3], 61.7%; in [4], 58.3%; in [5], 65.6%; in test [6], 80%. In addition, the growth is 81% in [7], 80% in test [8] and 94.6% in [9].
